From PubChem BioAssay
Gli-Sufu block: blocks Gli-Sufu signaling in a luciferase reporter; Sufu-KO-LIGHT fibroblasts, Gli luciferase reporter luminescence; inhibition, % at 5 µM; 340,000 compounds, 0.74% hits;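 active means inhibition above about 55%, limit read from the data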;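 further: 0% = DMSO-treated cells and 100% = wells with medium but no cells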
SRC3 inh: inhibits human SRC3 coactivator. inhibition, % at 3.6 µM. HEK293 GAL4-SRC3 luciferase reporter, luminescence. 360,000 compounds, 0.17% hits. AID 588352;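 active means inhibition above a per-campaign cutoff, the mean of all compounds plus 3 SD, cut at about 60% in these data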;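 further: 0% = DMSO-treated cells and 100% = gossypol-treated cells at 36 µM; higher means less SRC3-driven luciferase light from the GAL4 reporter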
SRC1 inh: inhibits human SRC1 coactivator; HEK293 GAL4-SRC1 luciferase reporter, luminescence; inhibition, % at 3.6 µM; Q15788; 360,000 compounds, 0.12% hits;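 active means inhibition above the campaign mean plus 3 SD, with each screening campaign given its own cutoff, cut at about 60% in these data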;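 further: 0% = DMSO treated cells and 100% = gossypol at 36 µM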
SRC2 inh: human SRC2 (NCOA2) inhibition; Q15596; HEK293 GAL4-SRC2 luciferase reporter, luminescence; inhibition, % at 9 µM; 370,000 compounds, 0.17% hits; AID 651957;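 active means inhibition above the mean inhibition of all tested compounds plus 3 SD, set per campaign, cut at about 52% in these data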;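 further: 0% = DMSO treated cells and 100% = cells given Gossypol at 36 µM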
NR2F2 inh: inhibitors of human COUP-TFII (NR2F2) | P24468 | HEK293T NGFI-A luciferase reporter, luminescence | inhibition, % at 8.6 µM | 370,000 compounds, 0.7% hits | AID 686940;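 active means inhibition above a per-plate cutoff, mean inhibition of test wells between control levels plus 3 SD, cut at about 38% in these data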;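 further: cells cotransfected with COUP-TFII expression vector driving the NGFI-A reporter; 0% = median of COUP-TF2 test wells and 100% = reporter-only cells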
LRH-1 inv ag: NR5A2 inverse agonism in reporter assay | O00482 | HEK293T StAR-luciferase reporter, LRH-1 transfected, 24 h | inhibition, % at 3.6 µM | 360,000 compounds, 0.13% hits | AID 602396;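 active means inhibition above the mean inhibition of all tested compounds plus 3 SD, cut at about 73% in these data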;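 further: 0% = DMSO wells and 100% = reporter-only cells lacking LRH-1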
Gal4-VP16 ctr: inhibits VP16 reporter, flagging COUP-TFII antagonist hits; shares compounds with NR2F2 inh; inhibition, % at 8.5 µM; 2,500 compounds, 25% hits; HEK293 Gal4-VP16 luciferase reporter, luminescence; AID 687007; in the data active means inhibition above about 13%
COUP-TFII conf: confirmation of human COUP-TFII (NR2F2) inhibitors. 2,500 compounds, 45% hits. HEK293 NGFI-A luciferase reporter, luminescence. AID 687008. inhibition, % at 8.5 µM. shares compounds with NR2F2 inh;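 active means mean inhibition over three repeats above a set limit taken from the earlier primary screen, cut at about 38% in these data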;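 further: 100% = cells given the luciferase reporter alone without the COUP-TF2 vector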
Starred values were filed as active, the others as inactive; · = not tested or not shown; ! = not active in a repeat. Only some compounds are listed: those with a hit (about 1.3% of all), similar ones and a draw of the others.

SMILES | Gli-Sufu block | SRC3 inh | SRC1 inh | SRC2 inh | NR2F2 inh | LRH-1 inv ag | Gal4-VP16 ctr | COUP-TFII conf
Cc1c(C(=O)Nc2ccncc2)sc2nc(-c3ccc(F)cc3)cn12 | 20 | -30 | -24 | -3 | 23 | -38 | · | ·
Nc1[nH]c(C(=O)c2ccccc2)c(-c2cccnc2)c1C(=O)c1ccccc1 | · | · | · | -34 | 10 | · | · | ·
COc1cccc(CN2C(=O)C(C)N(C(=O)c3c(F)cccc3F)c3ccccc32)c1 (stereo not drawn) | 8 | 22 | 8 | 5 | 50* | -6 | 8 | 19
Cc1cc(C(=O)Nc2ccc(Cl)cc2)c(C)n1-c1ccccc1 | 69* | 86* | 85* | 76* | 86* | 83* | 81* | 99*
CCc1nc(C)cn1S(=O)(=O)c1cc(C)c(OC)cc1C | 1 | -2 | -17 | -11 | -9 | -31 | · | ·
CCC1CCCCN1C(=O)n1ncc(C(O)(c2ccccc2)c2ccccc2)n1 (stereo not drawn) | · | · | · | · | 50* | · | -4 | 43*!
CCCc1nc2c(=O)n(C)c(=O)nc-2n(C)n1 | 59* | 90* | 87* | 67* | 68* | 89* | 37* | 60*
Cc1ccc(NC(=O)c2ccc(Nc3c([N+](=O)[O-])cc([N+](=O)[O-])cc3[N+](=O)[O-])cc2)cc1 | -7 | 46 | -31 | 41 | 70* | -1 | 3 | 47*
Cc1ccc(C)c(NC(=O)CN(C)C(=O)c2cccc(S(=O)(=O)N3CCN(Cc4ccccc4)CC3)c2)c1 | 42 | 28 | -5 | 23 | 45* | 7 | -4 | 31
COc1cc(SC)ccc1C(=O)Nc1ncc(C)s1 | 18 | 11 | -13 | 53* | 48* | -37 | -9 | 5
CCC(=O)NC(c1ccc(OC)cc1)c1cc(Cl)c2cccnc2c1O (stereo not drawn) | 44 | 23 | -23 | -36 | 4 | 1 | · | ·
COc1ccc(CCNC(=O)c2ccc(CS(=O)(=O)c3ccc(C)cc3)o2)cc1OC | 8 | -8 | -30 | 14 | 19 | -20 | · | ·
OC(c1ccc(-c2ccccc2)cc1)c1ncc(-c2ccccc2)[nH]1 (stereo not drawn) | · | 9 | 9 | -13 | 57* | 5 | -10 | -15
CCOC(=O)Cc1csc(NC(=O)/C=C/c2ccc(Cl)cc2)n1 | -15 | -11 | -1 | -2 | 44* | -14 | -66 | 5
CC(=O)Nc1ccc(OCC(=O)Nc2ccc(Cl)c(S(=O)(=O)N3CCOCC3)c2)cc1 | · | 28 | 26 | 34 | 65* | 35 | 7 | 44*
O=C(CCCc1ccccc1)c1ccc2c(c1)OCCO2 | 40 | 70* | 71* | 75* | 85* | 67 | 49* | 90*
C[C@]12Cc3ccccc3C1CC1=N[C@@H](C3CCCCC3)O[C@@]13C[C@@H]2C(=O)N3C1CCN(Cc2ccccc2)CC1 (stereo partly drawn) | · | · | · | -2 | -1 | · | · | ·
COc1ccccc1-c1cc2nc(C)c(CCC(=O)NCc3ccc(F)cc3)c(C)n2n1 | -5 | 13 | 5 | -17 | 7 | -6 | · | ·
CCCn1cnnc1CNC(=O)[C@@H](Cc1ccccc1)NC(=O)[C@H]1O[C@@H](n2ccc(=O)[nH]c2=O)[C@H](O)[C@@H]1O | · | · | · | 10 | -1 | · | · | ·
Cc1cccc(OCc2n(CC(=O)OC3CC(C)CCC3C(C)C)c3ccccc3[n+]2C)c1 (stereo not drawn) | 46 | 26 | 7 | · | · | 14 | · | ·
COc1ccc2c(c1)[C@@]1(OCCC=C[C@H]1C)C(=O)N2Cc1ccccc1C(F)(F)F | · | · | · | 6 | -15 | · | · | ·
CCOc1ccc(S(=O)(=O)Nc2cnc3ccccc3c2)cc1 | 32 | 22 | 13 | 17 | 43* | 14 | -3 | 30
O=S(=O)(N1CCCCC1)n1nnc2cc3ccccc3cc21 | · | · | · | -68 | -18 | · | · | ·
O=[N+]([O-])c1nn(-c2ccc3c(c2)OCCO3)n(O)c1=Nc1ccccc1 | · | 85* | 76* | 84* | 91* | 94* | -105 | 35
CC(C)c1cc(C(C)C)c(S(=O)(=O)N2CCC(C(=O)NCc3cccs3)CC2)c(C(C)C)c1 | · | · | · | 8 | 21 | · | · | ·
SMILES | Gli-Sufu block | SRC3 inh | SRC1 inh | SRC2 inh | NR2F2 inh | LRH-1 inv ag | Gal4-VP16 ctr | COUP-TFII conf
CC(C)(C)OC(=O)CC[C@@H](C(=O)NCCCCCCCCCCC(=O)N1CCN(C(=O)OC(C)(C)C)CC1)n1cc(CCCCCNC(=O)OC(C)(C)C)nn1 | 4 | 8 | -7 | -17 | 1 | 7 | · | ·
COc1ccc2nc(NC(=O)CSc3nnnn3C3CCCCC3)sc2c1 | 4 | -12 | -14 | -11 | 10 | 12 | · | ·
Cc1c(/C(O)=C2/C(=O)C(=O)N(Cc3cccnc3)C2c2ccccn2)cnn1-c1ccccc1 (stereo not drawn) | 36 | 76* | 70* | 77* | 95* | 71 | -3 | 13
Cc1ccc(S(=O)(=O)N2CCCCC2)cc1NCC(=O)Nc1ccc(Br)cc1F | · | 9 | 9 | 18 | 55* | 19 | 1 | 27
CN1/C(=C\C(=O)C[n+]2ccc3ccccc3c2)C(C)(C)c2ccccc21 | 34 | 51 | 16 | 4 | 79* | 61 | 17* | 52*
CCOC(=O)N=Nc1c(O)n(CC(=O)OC)c2ccccc12 | -15 | 2 | -1 | 4 | 2 | -17 | · | ·
Cc1ccc(NS(=O)(=O)c2cccc(C(=O)NC3CCN(Cc4ccccc4)CC3)c2)c(C)c1 | 19 | -24 | -3 | 32 | 56* | 23 | 4 | 28
Cc1cc(NC(=O)COc2ccc(Cl)cc2Cl)n(-c2ccccc2)n1 | 5 | 6 | -40 | 24 | 8 | 0 | · | ·
